Source: PubChem BioAssay AID2284376 (EPA ToxCast)
Values joined by “and” are separate entries in the source; they are usually repeats but may differ in a detail not shown here. Equal entries are not always repeated. Active and inactive are the calls of the source. The calls were made as follows: active = hit-call score of the fitted dose curve at least 0.9, where 1 is the maximum; inactive = score below 0.9.

Each compound was assayed against Peroxisome proliferator-activated receptor gamma (Homo sapiens) (UniProt P37231) (assay: ERF_TW_NR_COA_hPPARG: Eurofins (ERF) Nuclear Receptor (NR) Functional Coactivator Assay for human Peroxisome Proliferator-activated Receptor gamma (PPARg) Agonism, conducted at Taiwan lab site).
Peroxisome proliferator-activated receptor gamma (Homo sapiens), sequence (P37231 whole entry, looked up): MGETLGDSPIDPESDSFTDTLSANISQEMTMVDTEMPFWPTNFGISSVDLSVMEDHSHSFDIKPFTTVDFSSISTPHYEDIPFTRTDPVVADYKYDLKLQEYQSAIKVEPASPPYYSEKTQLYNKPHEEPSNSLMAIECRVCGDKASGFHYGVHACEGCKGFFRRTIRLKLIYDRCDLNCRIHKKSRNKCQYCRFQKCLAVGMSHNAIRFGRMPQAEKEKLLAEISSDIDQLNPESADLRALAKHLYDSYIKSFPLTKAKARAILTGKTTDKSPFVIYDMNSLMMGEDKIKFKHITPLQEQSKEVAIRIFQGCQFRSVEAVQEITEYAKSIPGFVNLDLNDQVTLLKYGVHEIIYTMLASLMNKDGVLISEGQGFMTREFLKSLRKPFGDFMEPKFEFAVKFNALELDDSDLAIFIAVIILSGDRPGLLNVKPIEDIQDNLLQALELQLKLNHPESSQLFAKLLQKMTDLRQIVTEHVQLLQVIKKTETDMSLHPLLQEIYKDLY
Description: ERF_TW_NR_COA_hPPARG is a biochemical, single-readout assay that uses extracted gene-proteins in a cell-free assay. Measurements were taken 16 hours after chemical dosing in a 96-well plate. See PPARgamma Human NHR Functional Agonist Coactivator Assay, Panlabs.ERF_TW_NR_COA_hPPARG is an assay component calculated from the ERF_TW_NR_COA_hPPARG assay. It is designed to measure FRET using a type of binding reporter as detected by fluorescence intensity of rosiglitazone with fluorimetry technology.Data from the assay component ERF_TW_NR_COA_hPPARG was analyzed at the assay endpoint, ERF_TW_NR_COA_hPPARG, in the positive analysis fitting direction relative to DMSO as the negative control and baseline of activity. Using a type of binding reporter, gain-of-signal activity can be used to understand changes in binding as they relate to gene PPARG. To generalize the intended target to other relatable targets, this assay endpoint is annotated to the nuclear receptor intended target family, where the subfamily is non-steroidal.
Human recombinant PPARgamma receptors expressed in insect cells are used. Test compound and/or vehicle is incubated with the 2 nM receptors and coactivator peptide for 180 minutes at room temperature. Determination of the amount of complex formed is read spectrofluorimetrically (excitation: 337 nm, emission: 520/490 nm). Test compound-induced increase fluorescence by 50 percent or more (>/=50%) relative to 1 uM GW1929 response indicates possible PPARgamma receptor agonist activity. Test compound-induced inhibition of 5 nM GW1929-induced fluorescence response by 50 percent or more (>/=50%) indicates receptor antagonist activity.

With NC(=O)c1nc(-c2cccc(-c3cc(F)ccc3OCC(F)(F)C(F)(F)F)c2)n[nH]1 as the compound, how does the outcome read?
The outcome was “inactive”.

O=C(CC(=O)C(F)(F)C(F)(F)C(F)(F)F)c1cccs1 was tested. Which AC50 did it give?
Its AC50 is 44.4 µM (active) and 43.2 µM (active).

O=C(O)CCC(F)(F)C(F)(F)C(F)(F)F was tested. Which outcome did it give?
Its outcome is “inactive”.
